According to PubChem BioAssay:
Calls of active or inactive are those of the source.

Assay: CREB reporter modulators under forskolin, primary screen, cell-based, PC12, CRE-LacZ reporter, forskolin-stimulated (AID 1146);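 also: PC12 cells with 6xCRE LacZ reporter stimulated by forskolin 10 µM; beta-galactosidase reporter signal reflecting CREB driven transcription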
Conditions: luminescence, 4.5 h, higher = more signal, called active from +8 up or from −8 down

z-score, inactive:
C=CC[C@@H]1C=C[C@H](ON=C2c3cc(OC)ccc3O[C@H](c3cccc(OC)c3)[C@H]2O)[C@@H](CO)O1 0.442
COCCOC(=O)N1C(=O)[C@@]2(c3cc(C#CCNC(N)=O)ccc31)[C@H](c1ccc(O)cc1)N1[C@H](c3ccccc3)[C@H](c3ccccc3)OC(=O)[C@H]1[C@@H]2C(=O)N1CCCCCCC1 0.357
CC(C)(C)N1C(=O)[C@H]2[C@H]3[C@H](O)[C@H](O)CC(=NOCc4ccccc4)[C@@H]3CC[C@H]2C1=O 0.479
O=C1C[C@]2(c3ccc([N+](=O)[O-])cc3)C(=O)N(CCN3CCOCC3)c3cc(CO)ccc3[C@H]2N1CC12CC3CC(CC(C3)C1)C2 0.247
CC[C@@H](c1ccccc1)n1c(=O)n2n(c1=O)[C@H]1[C@H](O)[C@@H]3O[C@@H]3C(=NOCC(C)C)[C@H]1CC2 0.671
O=C1[C@H]2[C@H]3[C@H](O)[C@H](O)CC(=NO[C@@H]4O[C@H](CO)[C@@H](O)[C@H](O)[C@H]4O)[C@@H]3CC[C@H]2C(=O)N1Cc1ccc2c(c1)OCO2 0.366
CC(C)=C1C(=O)C(c2ccccc2)=C2CN3C(=O)N(CCc4ccccc4)C(=O)[C@]3(Cc3ccc(F)cc3)[C@H]21 1.73
CO[C@@H]1COC(=O)CCC[C@@H](C)[C@H](OC)COC(=O)[C@H](Cc2ccccc2)NC(=O)CC=C[C@H]1C 1.18
Cc1ccc(F)cc1S(=O)(=O)N[C@@H]1CCN(Cc2ccc(CC(C)C)cc2)C1 0.673
CC(C)[Si]1(C(C)C)O[C@@H](c2ccccc2)c2cc(C3CC3)nc(-c3ccccc3)c21 -0.541
COC(=O)[C@@]1(Cc2ccc(F)cc2)[C@H]2c3cc(C(=O)N(C)C)n(Cc4ccc(OC)c(OC)c4)c3C[C@H]2CN1C(=O)c1ccccc1 0.426
CCOC(=O)CCN1C(=O)[C@H]2[C@H]3[C@H](O)C=CC(=O)[C@@H]3CC[C@H]2C1=O -0.297
C[C@H](c1ccccc1)N1C(=O)[C@H]2[C@@H]3C(=CC[C@H]2C1=O)C(=O)[C@H]1O[C@H]1[C@H]3O 4.29
CS(=O)(=O)CCOC(=O)C1=CC(CCCO)=CC(c2cccs2)N(Cc2cccc(OC(F)(F)F)c2)C=C1C(=O)OCCS(C)(=O)=O (stereo not given) 0.706
O=C1[C@H]2[C@H]3[C@H](O)[C@H](O)CC(=NO[C@@H]4O[C@H](CO)[C@@H](O)[C@H](O)[C@H]4O)[C@H]3CC[C@H]2C(=O)N1Cc1ccc2c(c1)OCO2 -0.576
Cc1cc2c(nc1C)CCCN2CC(C)ON=C1[C@H]2CCn3c(=O)n(-c4ccccc4)c(=O)n3[C@H]2[C@H](O)[C@@H]2O[C@H]12 (stereo not given in full) 0.533
Cc1cc(C)c(-c2cc([C@H](C)ON=C3[C@H]4CCn5c(=O)n(-c6ccccc6)c(=O)n5[C@H]4[C@H](O)[C@@H]4O[C@H]34)on2)c(C)c1 1.43
COc1ccc([Si](C)(C)[C@@H]2[C@@H](CCO)O[C@]3(C(=O)N(Cc4ccc(NC(C)=O)cc4)c4ccccc43)[C@H]2C)cc1 -2.33
c1ccc(C2NCCc3c2[nH]c2ccccc32)cc1 (stereo not given) -1.11
CC(=O)C[C@H](O)[C@@H](NC(=O)OC(C)(C)C)C(C)C 1.01
CO[C@H]1O[C@H](CO)[C@@H](OC(=O)Nc2ccc(C#N)cc2)[C@H](OC(=O)c2cc3ccccc3[nH]2)[C@H]1OC(=O)c1cc2ccccc2[nH]1 -1.03
CO[C@@H]1COC(=O)[C@@H]2CCCN2C(=O)[C@@H](C)COC(=O)[C@H](COCc2ccccc2)NC(=O)CC=C[C@H]1C 0.435
COc1ccc(O[C@H]2C=C[C@@H](c3ccccc3)O[C@@H]2COC(=O)CCC(C)=NO[C@H](C)c2cn([C@@H]3COC[C@H]3O)nn2)cc1 0.867
CC(CCC(=O)OC[C@H]1O[C@H](C#Cc2ccccc2)C=C[C@@H]1Oc1ccc(C)cc1)=NO[C@@H](C)c1cn([C@H](CO)Cc2ccccc2)nn1 0.0061
CO[C@H]1COC(=O)[C@H](C)COC(=O)CC=C[C@@H](C)[C@H](OC)COC(=O)CC=C[C@@H]1C 0.592
